The record followed here is PubChem BioAssay.

This assay is described as follows: probe aLAP1 signal on lysate-treated microarray – cell lysate, small-molecule microarray, COS7 lysate, primary screen (AID 1124).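 Also: lysate comes from COS7 cells expressing LAP1 and is applied at 0.3 µg/mL; score merges spot fluorescence near 667 nm with signal-to-noise over triplicate slides.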 The following applies: probe aLAP1, fluorescence, higher = more signal.
Molecule `C=CC[C@@]1(C(=O)N2CCOCC2)N=C(c2ccc(OCCCO)cc2)O[C@@H]1c1ccccc1` came in with a composite z-score of -0.108.
For `COc1cc2c(cc1OC)CN(C(=O)[C@H]1[C@@H]3C(=O)O[C@@H](c4ccccc4)[C@@H](c4ccccc4)N3[C@@H](c3ccc(O)cc3)[C@]13C(=O)Nc1ccc(C#CC4(O)CCCCCC4)cc13)CC2` the value was 0.876; for `O=C/C=C/c1ccccc1Cl`, 0.399; for `C=CCC(OC(C)=O)[C@@H]1[C@@H](N(Cc2cccc3ccccc23)C(=O)Cc2ccc(F)cc2)c2cc(OCCCO)ccc2N1C(=O)Cc1ccc2ccccc2c1` (some centres undefined), -0.27.
With `CC(=O)NCCCC[C@@H]1NC(=O)[C@@H]2C[C@H](C(=O)NCCCCCNC(=O)CS)[C@H](c3ccc(O)cc3)N2C1=O` the figure was -0.377.
For `C[N+](C)(C)CCCCNC(=O)[C@@H]1C[C@@H]2C(=O)N3CCC[C@H]3C(=O)N2[C@@H]1c1cccc(OCCO)c1` the value was 0.248; for `O=C(NCC(O)CO)[C@]1(Cc2ccccc2)N=C(c2ccc(OCCCO)cc2)O[C@@H]1c1ccccc1` (some centres undefined), 0.634.
As for `COC(=O)Cn1c(C(=O)N2CCCC2)cc2c1C[C@H]1CN(C(=O)c3ccccc3)[C@@](Cc3ccccc3)(C(=O)OC)[C@@H]21`, the composite z-score was -0.263.
With `CCOC(=O)[C@H]1C/C=C/C[C@H](C(=O)OCC)C(=O)O[C@H]2[C@@H](OC)O[C@H](CO)[C@@H](OC(=O)Nc3ccc(Br)cc3)[C@@H]2OC1=O` the figure was 0.704; with `CO[C@@H]1COC(=O)[C@@H]2CCCN2C(=O)CC=C[C@@H](C)[C@H](OC)COC(=O)[C@@H]2CCCN2C(=O)CC=C[C@H]1C`, 0.169.
With `COCCOC(=O)N1C(=O)[C@@]2(c3cc(C#CCCO)ccc31)[C@H](c1ccc(O)cc1)N1[C@H](c3ccccc3)[C@H](c3ccccc3)OC(=O)[C@H]1[C@@H]2C(=O)Nc1nc2ccccc2s1` the figure was 0.403.
With `COc1cc2c(cc1OC)CN(C(=O)[C@@H]1[C@H]3C(=O)O[C@H](c4ccccc4)[C@H](c4ccccc4)N3[C@H](c3ccccc3OCCO)[C@@]13C(=O)Nc1ccccc13)CC2` the figure was 1.31; with `COc1ccc([Si](C)(C)[C@H]2[C@H](CCO)O[C@@]3(C(=O)N(Cc4ccc(N5CCCCC5=O)cc4)c4ccccc43)[C@@H]2C)cc1`, 0.109.
As for `CCCCO[C@H]1C[C@H]2C(Br)=C[C@@]1(CO)C(=O)[C@]21CO1`, the composite z-score was -0.139.
For `CCOC(=O)C[C@H]1[C@H](OC(=O)c2ccccc2-c2ccccc2)[C@@H](NC(=O)C2CCCCC2)c2cc(OCCCO)ccc2N1C(=O)c1ccccc1` the value was -0.175; for `CO[C@H]1COC(=O)[C@H](C)NC(=O)CC=C[C@@H](C)[C@H](NS(=O)(=O)c2ccc(C)cc2)COC(=O)[C@@H](OCc2ccccc2)C=C[C@@H]1C`, -0.659.
For `CC(C)CNC(=O)[C@@]1(C)c2ccccc2C(=O)N(Cc2ccc(OC(F)(F)F)cc2)[C@H]1c1ccc(CO)cc1` the value was 0.559; for `CC(C)C[C@@H]1NC(=O)[C@H]2C[C@@H](C(=O)NCCCCCC[N+](C)(C)C)[C@@H](c3ccc(O)cc3)N2C1=O`, 0.102; for `C=CC[C@@]1(C(=O)NCC(O)CO)N=C(c2ccc(OCCCO)cc2)O[C@@H]1c1ccccc1CN=[N+]=[N-]` (some centres undefined), 0.411.
